Pf growth 96h – inhibits malaria parasite growth, 96 h; P. falciparum luciferase reporter growth, 96 h; Potency, µM (top dose mostly 28.7 µM), actives largely listed as inhibitors; actives 6.9% (n = 320,000)
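Infected RBCs, 2% Hct / 0.05% parasitemia final; luciferase-reporter P. falciparum; cpd 96 h, 37 C, 5% CO2; luciferase detection reagent; luminescence.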
Pf growth 48h – P. falciparum growth inhibition at 48 hours (one generation); P. falciparum luciferase growth in erythrocytes, 48 h; Potency, µM (highest dose often 28.7 µM), usual class: inhibitors; actives 5.9% (n = 310,000); AID 504832
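Cell-based growth assay: transgenic P. falciparum expressing firefly luciferase, cultured in red cells within RPMI 1640 containing 0.5% w/v Albumax, 24 mM bicarbonate and gentamycin. A drop in luciferase activity indicates inhibition.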
VACV Venus inh – inhibitors of vaccinia virus (Venus reporter); actives 0.46% (n = 330,000); Vaccinia virus Venus reporter expression, fluorescence; Potency, µM (top dose mostly 36.5 µM), actives largely listed as inhibitors; calls by dose curve; tested in A549 cells; also: nearly all actives have a fitted effect of over 30% in size
Vaccinia mCherry – vaccinia inhibition (mCherry reporter); Vaccinia virus mCherry reporter infection, fluorescence; Potency, µM (series often up to 36.5 µM), actives largely listed as inhibitors; actives 0.63% (n = 310,000); calls by dose curve; tested in A549 cells; also: nearly all actives have a fitted effect of over 35% in size
AMA1 RON2 block – disrupts binding of P. falciparum AMA1 to RON2 | AlphaScreen AMA1-biotinylated RON2 peptide binding | Potency, µM (titrated, usually from 58.2 µM), hits mostly inhibitors | actives 0.2% (n = 360,000); also: nearly all actives have a fitted effect of over 45% in size
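AMA1 (3D7) with his tag at 25 nM final met compounds first, then biotinylated RON2 peptide at 25 nM; detection used donor plus acceptor beads, 10 µg/mL apiece, read by AlphaScreen after 30 min at room temperature.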
A number is an active result; i = inactive; ? = inconclusive; nt = no result given; [ ] = remark or other dose. Sampled rows, rich in hits. Any-hit rate of the full collection: about 8.7%. Unless noted, calls follow the shape of the dose curve; as a rule, active = well fitted curve in the direction sought with a large enough effect; inconclusive = small, poorly fitted or top-dose-only effect, or another doubt; inactive = no such curve, though single readings can be large; an effect the other way counts as inactive or inconclusive.

SMILES	Pf growth 96h	Pf growth 48h	VACV Venus inh	Vaccinia mCherry	AMA1 RON2 block
Clc1ccc(NNc2ccnc3cc(Cl)ccc23)cc1	1.7µM	1.7µM	nt	nt	?
C(=N\Nc1ncnc2sc3c(c12)CCC3)/c1ccncc1	i	?	10µM	11.2µM	i
O=C(CN1CCN(S(=O)(=O)c2cccs2)CC1)NCC1CCCCC1	?	?	nt	nt	i
COc1cc(-c2nnc(SCCOc3ccc(Cl)cc3C)o2)cc(OC)c1OC	nt	nt	i	i	nt
CC1(C)CC(N=Cc2c(O)n(Cc3ccc4c(c3)OCO4)c(=O)c3ccccc23)CC(C)(C)N1	10.4µM	8.28µM	i	i	i
CCOc1ccccc1N1CCN(C(=O)c2ccccc2SCC(=O)N2CCCC2)CC1	13.1µM	?	i	i	i
CC(C)COc1ccc(C(=O)N(Cc2cccc(F)c2)C2CCS(=O)(=O)C2)cc1 (stereo not drawn)	nt	nt	i	i	nt
CCn1c(SCc2ccc(C(=O)OC)o2)nc2sc3c(c2c1=O)CCCC3	1.04µM	i	i	i	i
CC[C@H]1CN2CCc3cc(OC)c(OC)cc3C2C[C@@H]1C[C@H]1NCCc2cc(OC)c(OC)cc21 (stereo partly drawn)	0.046µM	0.052µM	0.89µM	0.5µM	i
COc1ccccc1CN1CCOc2ccc(C(C)(O)COc3ccccc3)cc2C1 (stereo not drawn)	nt	nt	i	i	nt
O=C(CCCN1C(=O)c2cccc3cccc(c23)C1=O)N1CCN(c2ccccc2O)CC1	?	?	i	?	i
O=[N+]([O-])c1ccccc1S(=O)(=O)N1CCCC(C(F)(F)F)C1 (stereo not drawn)	0.83µM	i	i	i	i
O=C(c1ccc(F)cc1F)N1CCN(c2ncccn2)CC1	i	i	i	i	i
COCCn1c(=S)[nH]c2cc(C(=O)N3CCN(c4cccc(Cl)c4)CC3)ccc2c1=O	12µM	i	nt	nt	i
OC(CNc1ccnc2cc(Cl)ccc12)CNC1CCCCC1 (stereo not drawn)	nt	nt	?	i	i
Cc1cccc(-c2nc(C(N)=O)c3c(n2)n(-c2ccc4c(c2)OCO4)c(=O)n3C)c1	nt	nt	i	i	nt
O=C(CSc1nc2c(sc3ccccc32)c(=O)n1Cc1ccco1)NCC1CCCO1 (stereo not drawn)	9.3µM	8.3µM	i	i	i
Cc1sc2ncnc(Sc3ccccc3C(=O)Nc3ccccc3Cl)c2c1C	?	12µM	nt	nt	i
CS(=O)(=O)c1ccc(C(=O)OC2CCOC2=O)cc1[N+](=O)[O-] (stereo not drawn)	?	6.6µM	i	i	i
Cc1cccc(NC(=S)NNC(=O)c2cccc([N+](=O)[O-])c2)c1	?	i	i[7.34 µM]	i[7.34 µM]	i
Cc1cc(C)nc(-n2nc(C)c3c2N(Cc2ccccc2F)C(=O)CC3c2ccc(Cl)cc2)n1 (stereo not drawn)	nt	nt	i	i	nt
CN(Cc1ccccc1)C(=O)CSc1nc(-c2ccc(F)cc2)cc(C(F)(F)F)n1	nt	nt	i	i	nt
CC(Oc1cccc(Cl)c1)C(=O)Nc1cc(S(=O)(=O)N2CCOCC2)ccc1N1CCCCC1 (stereo not drawn)	?	8.3µM	i	i	i
CSc1c2c(nc3ncnn13)CCC2	9.28µM	?	i	i	i
Cc1cccc(NC(=O)CSc2nc3ccccc3c(=O)n2C)c1	?	14.7µM	i	i	i
SMILES	Pf growth 96h	Pf growth 48h	VACV Venus inh	Vaccinia mCherry	AMA1 RON2 block
COc1ccc(NC(=O)CN(C)CC(=O)Nc2cccc(F)c2)cc1S(=O)(=O)N1CCCCC1	nt	nt	i	i	i[11.6 µM]
Cc1cnc(SCC2CCCO2)nc1C1CCCN(C(=O)C2=NNC(=O)CC2)C1 (stereo not drawn)	nt	nt	i	i	nt
CCn1c(SCC(=O)NCc2ccco2)nnc1-c1ccc(N(C)C)cc1	nt	nt	i	i	nt
O=C(Nc1c2c(nn1-c1ccc([N+](=O)[O-])cc1)CS(=O)(=O)C2)c1ccccc1F	i	i	nt	nt	i
COc1ccc(/C=C2/Sc3ccc(C(=O)NCCN4CCCCCC4)cc3NC2=O)cc1	?	9.3µM	nt	nt	i
O=C(C[n+]1cccc2cccc(O)c21)c1ccccc1	nt	nt	i	i	nt
Cc1ccc(C(=O)O/N=C(\N)c2cccc([N+](=O)[O-])c2)cc1	i	i	nt	nt	i
Cc1ccc(-c2cc(C(=O)Nc3ccc(S(=O)(=O)Nc4cc(C)on4)cc3)c3ccccc3n2)c(C)c1	7.4µM	?	i	nt	i
O=S(=O)(c1ccccc1)[C@@]1(c2ccccc2)C[C@@H]2ON=C(c3cccc(Br)c3)[C@@H]2C1	?	12µM	?	i	i
COc1ccc(/C=C/C(=O)CC(=O)/C=C/c2cccc(O)c2OC)cc1O	nt	nt	i	i	nt
O=C(Nc1cccc(Cl)c1Cl)c1cc(S(=O)(=O)N2CCCCC2)ccc1F	nt	nt	i	i	nt
COc1ccc(Cn2nnnc2C(c2ccccc2)N2CCN(C3CCCC3)CC2)cc1 (stereo not drawn)	i	?	i	i	i
COC(=O)c1c[nH]c2c1-c1cc(C(=O)OCc3ccccc3)n(S(=O)(=O)c3ccc(C)cc3)c1C(=O)C2=O	nt	nt	2.24µM	?	i
CC(=O)c1ccc(NC(=O)Cn2c(=O)cc(C)c3c(C)nn(-c4cccc(F)c4)c32)cc1	nt	nt	i	i	nt
O=C(N/N=C/c1cc(Br)c(O)c(Br)c1O)c1cccnc1	i	10µM	nt	nt	i
COc1cccc(-c2nc(SCc3cc(=O)c4cc(Cl)ccc4[nH]3)n[nH]2)c1	nt	nt	i	i	nt
CC(=O)c1ccc(NC(=O)CCn2cccn2)cc1	nt	nt	i	i	nt
O=S(=O)(c1ccccc1)N1CCN(c2ncccn2)CC1	nt	i	i	i	i
O=C(CSC1=Nc2ccccc2N=C(c2ccc(F)cc2)C1)Nc1ccc(Cl)cc1	nt	nt	i	i	nt
C=CCSc1nnc2c(n1)[nH]c1c(C)cccc12	12µM	nt	?	?	i
O=c1cc(CSc2ccc(Cl)cc2)nc(-c2ccccc2)[nH]1	i	i	i	?	i
Cc1cc2cc(CCNC(=O)c3ccc(S(=O)(=O)N4CCCC4)cc3)c(=O)[nH]c2cc1C	?	9.3µM	i	?	i
Cc1nn(CCC#N)c(C)c1Oc1ccccc1O	i	i	nt	nt	i
Cc1ccc(-c2c[n+](CC(=O)Nc3cc(=O)n(C)c(=O)n3C)c3n2CCC3)cc1	1.2µM	4.1µM	i	i	i
O=C(NC1CCSC1=O)c1ccccc1 (stereo not drawn)	?	i	nt	nt	i
SMILES	Pf growth 96h	Pf growth 48h	VACV Venus inh	Vaccinia mCherry	AMA1 RON2 block
CCC(C)NC(=O)CCCc1nnc2n(CC(C)C)c(=O)c3sccc3n12 (stereo not drawn)	nt	nt	i	i	nt
C=CS(=O)(=O)c1ccc(Oc2ccc(S(=O)(=O)C=C)cc2)cc1	nt	i	10µM	7.1µM	i
Cc1cc(C(=O)CSc2nnc(-c3cccc(F)c3)n2N)c(C)n1Cc1ccc2c(c1)OCO2	16.5µM	11.7µM	nt	nt	?
Cc1ccc(NC(=S)NNC(C)(C)C)cc1	5.86µM	13.1µM	i	i	i
CCOc1nc(S(=O)(=O)c2ccc(C)cc2)c(Cl)s1	i[5.75 µM]	i	i	i	i
COC(=O)C1CCN(C2=C(NS(=O)(=O)c3ccc(Cl)cc3)C(=O)c3ccccc3C2=O)CC1	?	?	i	?	20µM

Source: PubChem BioAssay
